From PubChem
LASV entry inh = inhibitors of Lassa virus binding or cell entry; Lassa virus pseudotype entry inhibition, cell reporter; Potency, µM (top dose mostly 37.9 µM), usual class: inhibitors; hit rate 1.2% among 300,000; AID 540256; calls by dose curve; tested in HEK293 cells; further: nearly all actives have a fitted effect of over 50% in size
Marburg entry inh = Marburg virus entry inhibition; Marburg virus pseudotyped entry inhibition, cell reporter; Potency, µM (highest dose often 37.8 µM), usual class: inhibitors; hit rate 1.8% among 300,000; AID 540276; calls by dose curve; tested in HEK293 cells
CHX counter = counter-screen hit for Shiga toxin inhibitors, cycloheximide; cell reporter, cycloheximide protein synthesis inhibition counterscreen; max response, %; hit rate 12% among 300,000; in the data active means max response mostly above about 13%, no sharp cut-off; inactive means mostly below about 14%; further: read at 38.3 µM for the half of the compounds with a filed dose
Shiga toxin inh = inhibitors of Shiga toxin in Vero cells; Vero cells, Shiga toxin protein synthesis inhibition reporter; inhibition, % at 38.7 µM; hit rate 9.2% among 290,000; in the data active means inhibition mostly above about 28%, no sharp cut-off; inactive means mostly below about 43%
Vaccinia Venus = vaccinia inhibition (Venus reporter) | Potency, µM (doses to about 36.5 µM), usual class: inhibitors | hit rate 0.46% among 330,000 | Vaccinia virus Venus reporter expression, fluorescence | AID 720580; calls by dose curve; tested in A549 cells; further: nearly all actives have a fitted effect of over 30% in size
VACV mCherry inh = inhibitors of vaccinia virus infection (mCherry reporter signal); Vaccinia virus mCherry reporter infection, fluorescence; Potency, µM (doses to about 36.5 µM), most hits filed as inhibitors; hit rate 0.63% among 310,000; calls by dose curve; tested in A549 cells; further: nearly all actives have a fitted effect of over 35% in size
Large screens that a line does not name were inactive; ! = a repeat was not active. The sample as a whole holds a higher share of hits than the screen did.

CC(C)CC(=O)Nc1nnc(-c2ccco2)s1	LASV entry inh inconclusive, CHX counter 29
Cc1ccc(NC2=CC(=O)C(=O)c3ccccc32)cc1	LASV entry inh inconclusive, Marburg entry inh inconclusive, CHX counter 43.3, Shiga toxin inh 114.6 (no result: Vaccinia Venus, VACV mCherry inh)
Cc1nn(C)c(C(=O)NC(=S)Nc2ccc([N+](=O)[O-])cc2)c1Cl	none
CCOc1cc(/C=N/NC(=O)c2nnn(-c3nonc3N)c2C)ccc1OCc1ccc(C)cc1	Vaccinia Venus inconclusive (no result: LASV entry inh, Marburg entry inh, CHX counter, Shiga toxin inh)
Cc1ccc2nc(NC(=O)CN3CCOCC3)sc2c1	CHX counter 32.8, Shiga toxin inh 64.0
NC1=NC(=Nc2ccccc2)c2ccccc21	LASV entry inh 13µM, Marburg entry inh inconclusive, Vaccinia Venus inconclusive, VACV mCherry inh inconclusive
COc1cccc(/C=C2\CCCCC2=O)c1	LASV entry inh inconclusive, CHX counter 16
CCCn1nnc(NC(=S)NC(=O)CC)n1	none (no result: Vaccinia Venus, VACV mCherry inh)
CCOc1ccc(NC(=O)c2cc3cc4cc(OC)ccc4nc3s2)cc1	none (no result: CHX counter, Shiga toxin inh)
N#C/C(=N/O)c1nc(-c2ccccc2)cs1	none (no result: LASV entry inh, CHX counter, Shiga toxin inh, Vaccinia Venus, VACV mCherry inh)
C[C@H](CO)N1C[C@H](C)[C@@H](CN(C)Cc2ccc3c(c2)OCCN3C)OCc2cnnn2CCCC1=O	none (no result: LASV entry inh, Marburg entry inh, CHX counter, Shiga toxin inh)
CCOc1ccc(NC(=O)NCCCCc2ccccc2)cc1	none (no result: LASV entry inh, Marburg entry inh, Vaccinia Venus, VACV mCherry inh)
NNC(=O)c1ccc(-c2ccccc2F)cc1	none (no result: LASV entry inh, Marburg entry inh, Vaccinia Venus, VACV mCherry inh)
CCOc1cc2c(cc1OCC)C(CC(=O)O)N(C(=O)Nc1ccc(Br)c(C)c1)CC2 (configuration not stated)	none (no result: Marburg entry inh, CHX counter, Shiga toxin inh)
COc1cc([C@@H]2C[C@H]3CN(c4ccccc4)C(=O)[C@]34CCCN24)cc(OC)c1OC	none (no result: LASV entry inh, Marburg entry inh, Vaccinia Venus, VACV mCherry inh)
CCC(=O)NC(c1ccc(C)cc1)c1cc([N+](=O)[O-])c2cccnc2c1O (configuration not stated)	LASV entry inh inconclusive, Marburg entry inh inconclusive, Vaccinia Venus inconclusive, VACV mCherry inh 11µM
CC(C)(C)C1CCNC(=O)CC1 (configuration not stated)	none (no result: LASV entry inh, Marburg entry inh, CHX counter, Shiga toxin inh)
COc1ccc(-c2n[nH]c(=S)n2-c2ccc3c(c2)OCCO3)cc1OC	CHX counter 23, Shiga toxin inh 50 (no result: Vaccinia Venus, VACV mCherry inh)
CCC(=O)N(C1=C(NC(C)C)C(=O)c2ccccc2C1=O)C(C)C	none (no result: LASV entry inh, Marburg entry inh, Vaccinia Venus, VACV mCherry inh)
COc1cc(CN2CCCC(C)C2)ccc1OCc1ccccc1 (configuration not stated)	Marburg entry inh inconclusive, CHX counter 17, Shiga toxin inh 36
CNC(=S)N/N=C/c1c(C)nn(-c2cccc(Cl)c2)c1Cl	none (no result: Vaccinia Venus, VACV mCherry inh)
CN1CCN(Cc2cc(COCc3ccccc3)c3cccnc3c2O)CC1	LASV entry inh inconclusive, Marburg entry inh 6.3µM, CHX counter 17, Vaccinia Venus inconclusive, VACV mCherry inh 28µM
O=C(NCCN1CCOCC1)c1sc2ccccc2c1Cl	CHX counter 23, Vaccinia Venus inconclusive, VACV mCherry inh inconclusive
CC1=NN(C(=O)c2ccc(Cl)cc2)C(O)(c2ccccc2)C1 (configuration not stated)	VACV mCherry inh inconclusive
Oc1c(CN2CCc3ccccc3C2)cc(Cl)c2cccnc12	Vaccinia Venus inconclusive, VACV mCherry inh 2.5µM (no result: LASV entry inh, Marburg entry inh)
CS(=O)(=O)Nc1ccc(C(=O)NCCSCc2c(F)cccc2Cl)cc1	none
Cc1cc(NC(=S)Nc2cccc3ccccc23)n[nH]1	Marburg entry inh inconclusive, CHX counter 27.6, Shiga toxin inh 70.4
COc1ccc(C2Nc3ccccc3C(=O)N2O)cc1OC (configuration not stated)	CHX counter 20.3
COc1ccccc1-c1n[nH]c(=S)n1N	none
COc1ccc(CNC(=O)C(c2ccc(C)cc2)N(Cc2cccs2)C(=O)c2ccc3c(c2)OCCO3)cc1 (configuration not stated)	LASV entry inh inconclusive, Marburg entry inh 12µM
CN1CCc2c(c3cnc4cc(Cl)ccc4c3n2C)C1	none (no result: LASV entry inh, Marburg entry inh, CHX counter, Shiga toxin inh)
CCN(CC)S(=O)(=O)c1ccc(/C=C/C(=O)Nc2ccc(Br)cc2F)cc1	LASV entry inh 1.6µM, Marburg entry inh 6.5µM
C=CCn1cccc(C(=O)Nc2ccc(C)c(Cl)c2)c1=O	LASV entry inh inconclusive
CCc1ccc(N(C(C)=O)c2nc(CCl)cs2)cc1	CHX counter 29
CCCOC(=O)c1c(N)sc(C(=O)OCC)c1C	CHX counter 37, Shiga toxin inh active, Vaccinia Venus inconclusive, VACV mCherry inh inconclusive
COc1cccc(/C=N/NC(=O)c2cnccn2)c1OC	CHX counter 17, Shiga toxin inh 50
O=C1N[C@H](Cc2ccccc2)COC(=O)[C@H](Cc2ccc(F)cc2)CC/C=C/C[C@@H]1CC(=O)N(CCO)Cc1ccccc1	Vaccinia Venus inconclusive, VACV mCherry inh 28µM (no result: LASV entry inh, Marburg entry inh, CHX counter, Shiga toxin inh)
Cc1cccc(NC(=O)C2CCCN(S(=O)(=O)c3c(C)noc3/C=C/N(C)C)C2)c1C (configuration not stated)	none (no result: CHX counter, Shiga toxin inh)
COc1ccccc1Nc1ncnc2ccccc12	LASV entry inh inconclusive, CHX counter 16.6
Cc1cc(C)c(C(=O)CN2C(=O)NC3(CCCCC3)C2=O)cc1C	CHX counter 21, Shiga toxin inh 34
O=C(N/N=C/c1cccnc1)c1sc2ccccc2c1Cl	CHX counter 21, VACV mCherry inh inconclusive
O=C(Oc1ccccc1C(=O)Nc1ccccc1)c1ccc(Br)c([N+](=O)[O-])c1	Marburg entry inh inconclusive, CHX counter 50.4, Shiga toxin inh 25.7
O=C(/C=C/c1ccco1)Nc1cccc(C(=O)Nc2ccccc2C(=O)O)c1	none (no result: LASV entry inh, Marburg entry inh)
Cc1nc(N)nc(N)c1/C=C/C(C)(C)c1ccc(Cl)cc1	LASV entry inh inconclusive, Marburg entry inh inconclusive, Vaccinia Venus 3.5µM, VACV mCherry inh inconclusive
Cc1cccc(-c2nc3ccccc3c(=O)n2N)c1	none (no result: LASV entry inh, Marburg entry inh, Vaccinia Venus, VACV mCherry inh)
CCCCOc1ccc(N(CC(=O)NC2CCCCC2)C(=O)CCC(=O)Nc2ccccn2)cc1	none (no result: LASV entry inh)
COc1ccc(C(=O)NCCn2cc(SCc3cccc(F)c3)c3ccccc32)cc1OC	LASV entry inh inconclusive, Marburg entry inh inconclusive (no result: CHX counter, Shiga toxin inh)
CCC1(OC(=O)CN)C(=O)OCc2c1cc1n(c2=O)Cc2cc3ccccc3nc2-1 (configuration not stated)	LASV entry inh inconclusive, Marburg entry inh inconclusive, Vaccinia Venus inconclusive, VACV mCherry inh 7.1µM
O=C1[C@H]2[C@H](ON3CCCC[C@H]23)C(=O)N1c1ccc(Cl)cc1	Marburg entry inh inconclusive
COc1cccc(-c2noc(-c3cccnc3)n2)c1	LASV entry inh inconclusive, Marburg entry inh inconclusive, CHX counter 34, Shiga toxin inh 68
CCc1ccc(Sc2cc(C(=O)NCc3cccc(OC)c3)c3ccccc3n2)cc1	LASV entry inh inconclusive (no result: Marburg entry inh, CHX counter, Shiga toxin inh)
CCCCn1cnc2c(oc3ccccc32)c1=O	CHX counter 51, Shiga toxin inh 72 (no result: LASV entry inh, Marburg entry inh, Vaccinia Venus, VACV mCherry inh)
Brc1cccc[n+]1CCCC[n+]1ccccc1Br	none (no result: LASV entry inh, Marburg entry inh, CHX counter, Shiga toxin inh)
CC(NC(=S)NCc1ccc(F)cc1)C12CC3CC(CC(C3)C1)C2 (configuration not stated)	LASV entry inh inconclusive, Marburg entry inh inconclusive, VACV mCherry inh inconclusive
COc1ccccc1-c1ccc(C(=O)O)o1	CHX counter 22!
CCc1ccc(-c2nc(SCC(=O)NC3CC3)n[nH]2)cc1	LASV entry inh inconclusive (no result: CHX counter, Shiga toxin inh)
Cc1cc(C)n(C(C)CC(=O)NCc2ccccc2C)n1 (configuration not stated)	none (no result: Marburg entry inh, CHX counter, Shiga toxin inh)
O=C(Cn1cnc2scc(-c3ccccc3)c2c1=O)NCc1ccco1	none (no result: LASV entry inh, Marburg entry inh)
COc1ccc(NC(=O)c2cccn2-c2nnc(N3CCCCC3)s2)c(OC)c1	none (no result: Marburg entry inh, CHX counter, Shiga toxin inh)
COc1cccc(NC(=O)CSc2nnc(-c3cccs3)o2)c1	Marburg entry inh inconclusive (no result: CHX counter, Shiga toxin inh)
COC(=O)c1cc(NC(=O)c2cccc(Cl)c2)c(=O)oc1/C=C/Nc1cc(C)cc(C)c1	Shiga toxin inh 57 (no result: LASV entry inh, Marburg entry inh, Vaccinia Venus, VACV mCherry inh)
Cc1ccc(CSc2ncc(Cl)c(C(=O)Oc3ccc(F)cc3)n2)cc1	Marburg entry inh inconclusive (no result: CHX counter, Shiga toxin inh)
O=C(N/N=C/c1ccccc1[N+](=O)[O-])c1ccncc1	CHX counter 21, Shiga toxin inh 40
COc1ccc(N/C=C/C(=O)c2ccc3c(c2)OCO3)cc1OC	LASV entry inh inconclusive, Marburg entry inh inconclusive, CHX counter 67.1, Shiga toxin inh 61.4
O=C(c1cccs1)n1nc(-c2ccccc2)nc1NCc1ccco1	none (no result: Vaccinia Venus, VACV mCherry inh)
Cc1cccc(N2CCN(C(=O)C3CCN(C(=O)c4cc5sccc5n4C)CC3)CC2)c1C	none (no result: LASV entry inh, CHX counter, Shiga toxin inh)
